The experiment deals with furin, P09958. The experiment can be described thus: furin cleavage Z-score vs untreated control; higher = more cleavage, active = 3.5 or more, inactive = 1 or less, 8 variable residues between constant flanks. As to the method:
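Multiplexed peptide-cDNA fusion cleavage assay. 8-mer variable peptides flanked by constant Cys-Ala (N-term) and Ala-Gly-Asn-Ala-Ser-Ala-Ser-Ala (C-term) and conjugated to a cDNA oligonucleotide were bead-immobilised via the N-terminus. They were treated with purified furin at a 1:10 enzyme:substrate ratio in 50 mM HEPES pH 7.5, 1 mM CaCl2, 100 mM NaCl for 7.5, 15 or 30 min. Released cDNA was counted by next-generation sequencing, and log counts versus no-furin controls were lowess-adjusted and converted to robust Z-scores.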

The values that follow come from the supplement of paper PMC3545927.

This is one part of the list. The true hit rate is not given.

Chain of furin, P09958 (P09958 whole entry, the tested form may be a part): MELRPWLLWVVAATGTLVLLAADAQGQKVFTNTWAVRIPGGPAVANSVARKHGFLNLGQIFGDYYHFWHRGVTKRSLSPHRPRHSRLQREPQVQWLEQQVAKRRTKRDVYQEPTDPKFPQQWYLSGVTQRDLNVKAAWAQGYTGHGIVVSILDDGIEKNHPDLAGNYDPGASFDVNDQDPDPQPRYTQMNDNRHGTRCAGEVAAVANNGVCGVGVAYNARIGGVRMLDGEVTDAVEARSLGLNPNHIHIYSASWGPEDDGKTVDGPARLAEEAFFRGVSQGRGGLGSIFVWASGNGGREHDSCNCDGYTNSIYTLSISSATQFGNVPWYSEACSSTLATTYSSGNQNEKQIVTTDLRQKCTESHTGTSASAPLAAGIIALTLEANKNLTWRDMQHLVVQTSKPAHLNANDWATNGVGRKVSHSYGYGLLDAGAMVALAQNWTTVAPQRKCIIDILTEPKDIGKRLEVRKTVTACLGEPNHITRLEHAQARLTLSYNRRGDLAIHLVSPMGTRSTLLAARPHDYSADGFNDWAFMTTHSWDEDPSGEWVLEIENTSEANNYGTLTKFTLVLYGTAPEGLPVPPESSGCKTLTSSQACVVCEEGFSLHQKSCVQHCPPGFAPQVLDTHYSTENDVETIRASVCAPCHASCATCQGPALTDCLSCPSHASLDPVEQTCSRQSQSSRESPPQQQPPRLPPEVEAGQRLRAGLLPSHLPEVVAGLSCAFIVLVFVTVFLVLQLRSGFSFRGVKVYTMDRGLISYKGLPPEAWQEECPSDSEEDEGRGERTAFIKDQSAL

As for CASALYVGDLAGNASASA [HC297], the “furin cleavage Z-score” value is, setting by setting: (7.5 min) -0.151 (inactive); (15 min) -0.752 (inactive); (30 min) -0.26 (inactive).

Consider CADSSRPARFAGNASASA [FS-987], for which the “furin cleavage Z-score” value (7.5 min) is 0.601 (inactive), the “furin cleavage Z-score” value (15 min) is 2.61 and the “furin cleavage Z-score” value (30 min) is 1.35.

With CAFKHRRARFAGNASASA [FS-767], the “furin cleavage Z-score” value is, setting by setting: (7.5 min) 5.47 (active); (15 min) 8.44 (active); (30 min) 8.1 (active).

Take CAMTHRWNRFAGNASASA [FS-1545]: the “furin cleavage Z-score” value is, setting by setting: (7.5 min) -0.191 (inactive); (15 min) 1.1; (30 min) -0.35 (inactive).

As to CALKGRPARFAGNASASA [FS-1135], the “furin cleavage Z-score” value reads like this: (7.5 min) 1.12; (15 min) 3.63 (active); (30 min) 3.8 (active).

As to CAARQRRARFAGNASASA [FS-1186], the “furin cleavage Z-score” value was 7.96 (active) (7.5 min), 10.3 (active) (15 min) and 9.01 (active) (30 min).

As to CAVEGERGFFAGNASASA [EK8], the “furin cleavage Z-score” value (7.5 min) was -1.92 (inactive), the “furin cleavage Z-score” value (15 min) was -1.33 (inactive) and the “furin cleavage Z-score” value (30 min) was -1.12 (inactive).

As for CALLLALPQRAGNASASA [HC560], the “furin cleavage Z-score” value runs as follows: (7.5 min) -0.644 (inactive); (15 min) -0.224 (inactive); (30 min) -1.36 (inactive).

For CAEVRTSTWVAGNASASA [HC2193], the “furin cleavage Z-score” value runs as follows: (7.5 min) 0.577 (inactive); (15 min) -0.283 (inactive); (30 min) 2.14.

For the sequence CAIDVVCCSMAGNASASA [HC2104], the “furin cleavage Z-score” value by setting is: (7.5 min) -0.251 (inactive); (15 min) 0.23 (inactive); (30 min) 1.61.

Regarding CATTHCSGSWAGNASASA [HC1875], the “furin cleavage Z-score” value was -0.832 (inactive) (7.5 min), -0.00567 (inactive) (15 min) and -1.4 (inactive) (30 min).

As for CAPCAAEEQKAGNASASA [HC1377], the “furin cleavage Z-score” value was 0.0863 (inactive) (7.5 min), -1.23 (inactive) (15 min) and 0.435 (inactive) (30 min).

In the case of CARKKRLKESAGNASASA [FS-2343], the “furin cleavage Z-score” value (7.5 min) is 0.749 (inactive), the “furin cleavage Z-score” value (15 min) was found to be 2.21 and the “furin cleavage Z-score” value (30 min) was found to be 1.93.

As to CARKKRRRESAGNASASA [FS-1903], the “furin cleavage Z-score” value reads like this: (7.5 min) 4.55 (active); (15 min) 6.12 (active); (30 min) 4.85 (active).

In the case of CARNGRWEESAGNASASA [FS-3005], the “furin cleavage Z-score” value runs as follows: (7.5 min) -0.164 (inactive); (15 min) -0.44 (inactive); (30 min) 0.183 (inactive).

Turning to CARKKRFVSSAGNASASA [FS-2213], the “furin cleavage Z-score” value reads like this: (7.5 min) 9.34 (active); (15 min) 10.7 (active); (30 min) 11.2 (active).

In the case of CARKKRQLYSAGNASASA [FS-2967], the “furin cleavage Z-score” value by setting is: (7.5 min) 7.88 (active); (15 min) 8.76 (active); (30 min) 9.63 (active).

In the case of CASIVYEAADAGNASASA [HC266], the “furin cleavage Z-score” value was 0.365 (inactive) (7.5 min), 0.0281 (inactive) (15 min) and 0.406 (inactive) (30 min).

As for CASVGLGKVLAGNASASA [HC1081], the “furin cleavage Z-score” value reads like this: (7.5 min) 0.567 (inactive); (15 min) 0.113 (inactive); (30 min) 1.61.

Take CAVLSRASRSAGNASASA [FS-104]: the “furin cleavage Z-score” value is 9.22 (active) (7.5 min), 8.83 (active) (15 min) and 7.05 (active) (30 min).

For CALNSRSARSAGNASASA [FS-1230], the “furin cleavage Z-score” value reads like this: (7.5 min) 9.33 (active); (15 min) 9.86 (active); (30 min) 8.45 (active).

For CANKSRSARSAGNASASA [FS-467], the “furin cleavage Z-score” value (7.5 min) is 7.95 (active), the “furin cleavage Z-score” value (15 min) is 7.93 (active) and the “furin cleavage Z-score” value (30 min) is 7.08 (active).

As for CASKVRKSRSAGNASASA [FS-1166], the “furin cleavage Z-score” value reads like this: (7.5 min) 10.9 (active); (15 min) 11.3 (active); (30 min) 8.46 (active).

Regarding CAMEEHSQHLAGNASASA [HC9], the “furin cleavage Z-score” value is, setting by setting: (7.5 min) -0.427 (inactive); (15 min) 0.433 (inactive); (30 min) 0.518 (inactive).

For the sequence CASVCGPVYCAGNASASA [HC411], the “furin cleavage Z-score” value (7.5 min) is -0.739 (inactive), the “furin cleavage Z-score” value (15 min) was -0.0378 (inactive) and the “furin cleavage Z-score” value (30 min) is 0.44 (inactive).

Turning to CALSQTKQSGAGNASASA [HC947], the “furin cleavage Z-score” value runs as follows: (7.5 min) -0.592 (inactive); (15 min) 0.456 (inactive); (30 min) -0.236 (inactive).

For the sequence CAWGVLAGIAAGNASASA [HC337], the “furin cleavage Z-score” value is -1.66 (inactive) (7.5 min), -1.27 (inactive) (15 min) and 0.739 (inactive) (30 min).

On to CAARPDYNPPAGNASASA [HC1305], for which the “furin cleavage Z-score” value was -1.38 (inactive) (7.5 min), -0.196 (inactive) (15 min) and -1.47 (inactive) (30 min).
